In PubChem BioAssay AID651650 (Sanford-Burnham Center for Chemical Genomics, 2012):

The compounds below were run against Neuropilin-1 (Homo sapiens) (UniProt O14786) (assay: NRP-1 b1b2 CendR peptide binding inhibitors, dose response, biochemical, FP and AlphaScreen panel (AID 651650)). Settings: NRP-1 b1b2 / RPARPAR peptide binding, FP or AlphaScreen; run 1, at 100 µM (top of the series).
Sequence of Neuropilin-1 (Homo sapiens) (O14786 whole entry, looked up): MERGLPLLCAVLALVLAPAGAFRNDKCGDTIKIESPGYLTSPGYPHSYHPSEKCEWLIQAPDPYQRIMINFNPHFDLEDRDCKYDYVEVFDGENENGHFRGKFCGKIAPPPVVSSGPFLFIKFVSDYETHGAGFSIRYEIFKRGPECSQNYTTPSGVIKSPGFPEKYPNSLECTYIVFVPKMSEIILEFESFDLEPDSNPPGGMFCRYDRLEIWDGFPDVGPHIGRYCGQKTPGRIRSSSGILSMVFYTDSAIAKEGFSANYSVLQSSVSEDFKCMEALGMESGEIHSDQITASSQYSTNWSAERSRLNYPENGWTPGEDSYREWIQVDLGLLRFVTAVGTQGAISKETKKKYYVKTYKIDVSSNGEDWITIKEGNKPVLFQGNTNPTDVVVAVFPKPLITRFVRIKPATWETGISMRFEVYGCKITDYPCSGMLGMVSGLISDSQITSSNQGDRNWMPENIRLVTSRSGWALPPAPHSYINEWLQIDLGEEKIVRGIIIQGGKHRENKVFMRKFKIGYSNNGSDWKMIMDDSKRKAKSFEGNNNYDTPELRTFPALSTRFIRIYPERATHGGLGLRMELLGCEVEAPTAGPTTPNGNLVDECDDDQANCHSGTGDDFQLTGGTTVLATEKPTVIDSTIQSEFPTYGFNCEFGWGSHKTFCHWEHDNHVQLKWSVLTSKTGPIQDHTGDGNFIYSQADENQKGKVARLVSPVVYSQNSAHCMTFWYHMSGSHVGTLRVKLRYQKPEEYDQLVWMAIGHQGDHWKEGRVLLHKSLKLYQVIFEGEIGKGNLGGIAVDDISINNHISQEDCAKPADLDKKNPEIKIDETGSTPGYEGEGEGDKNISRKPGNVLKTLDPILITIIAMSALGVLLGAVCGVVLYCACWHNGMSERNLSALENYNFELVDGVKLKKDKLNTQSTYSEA

Structure (SMILES) | inhibition [%]
CC(=O)C(C(c1ccccc1)N1CCCc2ccccc21)N1CCOCC1 (centres undefined) | 54
CCOC(=O)[C@@H]1[C@H]2COc3ccccc3[C@@H]2N2C(=O)N(c3ccc(Cl)cc3)C(=O)[C@]12C | 48.8
Cc1ccc(C(=O)Nc2nnc([C@H]3C[C@H](O)[C@@H](CO)O3)s2)cc1 | 25.4
COc1ccc([C@H]2/C=C\CN(C(=O)C3CC3)[C@@H](C)C(=O)N2Cc2ccc(F)cc2)cc1 | 30.1
C[C@@H](C(=O)Nc1cccnc1)n1c(=O)[nH]c2ccccc2c1=O | 44.7
O=C(Nc1cccc(C(F)(F)F)c1)C1Cc2c(-c3cccc(F)c3)ccnc2O1 (centres undefined) | 18.4
Cc1cc(N/C(=N/S(=O)(=O)c2cc(F)ccc2F)c2ccccc2)n(-c2ccccc2)n1 | -9.15
CC(C)(C)n1nc(-c2ccc(F)cc2)c2c(N)ncnc21 | 39.3
CC(CN1CCCCC1)OC(=O)c1ccc(Cl)cc1Cl (centres undefined) | 30.1
CCC1=C(OC(=O)N(CC)CC)N2C(=O)OC(=NCC(=O)OC)[C@]2(C)[C@H]2C1=CC[C@H]1C(=O)N(CC)C(=O)[C@H]12 | 11.6
COc1cc(CN2C[C@@H](CO)O[C@@H](n3cnc4c(N5CCN(c6ccccc6)CC5)ncnc43)C2)cc(OC)c1OC | 52.8
CCC1CCCCN1C(=S)Nc1ccc(OC(F)F)cc1 (centres undefined) | 69.3
C=C(C)COc1ccc(-c2[nH]ncc2-c2ccccc2)c(O)c1 | 16.9
COc1ccc(Cn2c3ccc(OC)cc3c3nc4ccccc4nc32)cc1 | 78.8
COC(=O)c1ccc(Cn2nnc3c(=O)[nH]c(C4CCCN(S(=O)(=O)c5cccc(Cl)c5)C4)nc32)cc1 (centres undefined) | 35.3
O=C1CSC(c2cn(-c3ccccc3)nc2-c2cccs2)N1CC1CCCO1 (centres undefined) | 73.3
Cc1cc(C)n2c(Nc3ccc4c(c3)OCCO4)c(-c3ccccn3)nc2n1 | 6.1
COc1cc(C(=O)Nc2cc3c(cc2N2CCCCC2)n(C)c(=O)n3C)cc(OC)c1OC | 57.1
CCCCCCCN1C(Nc2ccccc2)=NC[C@@H]1Cc1ccccc1 | 24.7
CC(OC(=O)c1ccco1)C(=O)Nc1nc(-c2ccccc2)cs1 (centres undefined) | -9.71

Structure (SMILES) | inhibition [%]
Cc1ccc(S(=O)(=O)N2[C@@H](c3ccc(Cl)cc3)C(C(=O)OC(C)(C)C)=CC[C@H]2c2ccc(Cl)c(Cl)c2)cc1 | 72.6
Cn1cccc1C1Nc2ccccc2NC2=C1C(=O)CC(C)(C)C2 (centres undefined) | 12.9
CC(C)(C)C(=O)COC(=O)c1cc(-c2ccncc2)nc2ccccc12 | 19.4
COC(=O)[C@@]1(Cc2ccc(OC)cc2)[C@H]2c3cc(C(=O)N4CCCC4)n(CCN4CCOCC4)c3C[C@H]2CN1C(=O)c1ccccc1 | 38.7
COc1ccc(NC(=O)CN2CCN(c3c(C)cc(C)cc3C)CC2)cc1 | 2.2
Cc1cc(=O)n2nc(N3CCCC(C(=O)N4CCOCC4)C3)sc2n1 (centres undefined) | 17
O=C(COc1cc(Cl)c(Cl)cc1Cl)Nc1ccc([N+](=O)[O-])cc1Cl | 38.3
CC(=O)NC(c1cccc(F)c1)c1nc(-c2cccc(C(F)(F)F)c2)cs1 (centres undefined) | 9.72
CCOCCCNC(=O)C(c1ccc(C)cc1)N(Cc1cccs1)C(=O)c1ccccc1O (centres undefined) | 24.4
Cc1ccnc(N2CCC(C(=O)Nc3ccc4c(c3)OCCO4)CC2)n1 | 41.7
O=C(Nc1cccc2c1CCCC2)c1cc(C2CCCCN2C(=O)CCCc2ccccc2)on1 (centres undefined) | -15
COc1ccc(-c2csc(NC(CO)c3nc4ccccc4n3CCCO)n2)cc1 (centres undefined) | 41.5
Oc1ccccc1-c1ccn[nH]1 | 32
O=C(Cn1cccc1C(=O)c1ccccc1)NCCC1=CCCCC1 | 94.3
O=C(c1ccc(-c2cccc(C(F)(F)F)c2)o1)N1CCCC(C(F)(F)F)C1 (centres undefined) | 3.1
CCN(Cc1ccncc1)C(=O)c1cc(COc2ccc(F)cc2F)on1 | 18.1
O=C(NNc1ncnc2c1cnn2-c1ccc(F)cc1)c1ccco1 | 25.9
O=C(OCn1nnc2ccccc2c1=O)c1ccc(Br)o1 | 25.4
C/C(=N\N=c1/sc2ccccc2n1C)c1ccccn1 | 23.1
